In PubChem BioAssay (NCI):
Compounds without any hit were thinned out: in the full panel of roughly 83,000, 20% have a hit.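 Cell lines were cultured in 96-well plates, exposed to a single compound concentration, and assessed for percent growth 48 hours later.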 Values without a mark were called inactive. The source made the active and inactive calls.

Test system: MOLT-4 leukemia
Experiment: NCI-60 one-dose screen, 48 h (100 = growth as untreated, 0 = no growth, -100 = all killed)
Conditions: 10 µM unless noted
Protocol: Growth inhibition of the MOLT-4 human tumor cell line is measured as a screen for anti-cancer activity. Cells are grown in 96 well plates and exposed to the test compound for 48 hours. Compounds are tested at a single concentration, which is 10^-5 M for most compounds. The reported endpoint is percent growth (GI% or GIPRCNT), where numbers from 0 - 100% represent growth inhibition, and numbers from -100% - 0 represent cell death. For example, a value of 40 represents 60% growth inhibition. A value of 0 means no net growth occurred over the course of the experiment. A value of -40 indicates 40% of cells at the beginning of the experiment died by the end of the experiment. A value of -100 means all cells are dead at the end of the experiment.
NCI-60 Human Tumor Cell Lines Screen was performed using the standard one-dose NCI protocol, which is described in more detail at https://dtp.cancer.gov/discovery_development/nci-60/default.htm.
Compounds with GIPRCNT values below 10 were considered active. Activity score was based on GIPRCNT using the following formula: […]
Score is 0 for GIPRCNT values of 100 or above, 50 for GIPRCNT values of 0, and 100 for GIPRCNT values of -100.

Row | Structure (SMILES) | growth
1 | CC(C)NCCCCCNc1cc(O)cc2cccnc12 | 16%
2 | CC1CCN(Cc2ccc(NC(=O)c3cc4ccc5cccnc5c4[nH]3)cc2)CC1 | 11.8%
3 | O=c1[nH]cnc2nc[nH]c12 | -45.9% (active)
4 | Nc1nc(N)c2cc(CNc3ccc(Cl)c(Cl)c3)ccc2n1 | -44.2% (active)
5 | CC(=O)c1c(C)nc(-c2cc(C)cc(Cl)c2)nc1-c1cccc(Oc2ccccc2)c1 | 27.9%
6 | COc1cc(C)c2c(=O)c3c(oc2c1)C(=O)c1c(O)c(OC)cc(O)c1C3=O | 16.3%
7 | CCN(CC)C(Cl)=Nc1ccc(Cl)cc1 | 95.7%
8 | CC(=O)c1ccc(Nc2nc(Cl)nc(Oc3c(Cl)cccc3Cl)n2)cc1 | 77.1%
9 | CNCc1cccc2c1OCCOCCOCCC(C)S(=O)(=O)c1ccc(cc1)-c1cnc(N)c(n1)C(=O)N2 (stereo not given) | 16.4%
10 | CC(=O)c1cccc(Nc2ncnc3ccc(NC(=O)c4ccco4)cc23)c1 | 77.5%
11 | COc1cc(C)cc2oc3oc(=O)c(-c4csc(-c5cc6ccccc6oc5=O)n4)cc3c(=O)c12 | 108%
12 | CCC1CCc2nc3sc(C(=O)Nc4cccc(F)c4)c(N)c3cc2C1 (stereo not given) | 37.5%
13 | C=C1NC(=O)C(C(C)CC)NC(=O)C2CSCC(NC(=O)CCC(=O)O)C(=O)NC(Cc3ccccc3)C(=O)NC(C)C(=O)NC(CC(C)CC)C(=O)NC(C(=O)NC(Cc3ccccc3)C(=O)N3CCCC3C(=O)N2)C(C)OC(=O)C(CO)NC(=O)C(C(O)COC)N(C)C(=O)C(C(C)C)NC(=O)C(CC(C)CC)NC1=O (stereo not given) | 16.9% [6 µM]
14 | COc1ccc(/C=C2\CCCC3=C2N=C2SC(C)=NN2C3c2ccc(OC)c(OC)c2)cc1OC (stereo not given) | 27.7%
15 | CCCc1n(Cc2ccc3ccccc3c2)c2ccccc2[n+]1Cc1ccc2ccccc2c1 | -58.9% (active)
16 | NC(N)=N/N=C/c1ccccc1 | 95%
17 | Cc1cc(-c2nnc(/C=C/c3ccc4c(c3)OCO4)o2)n[nH]1 | 69.7%
18 | C#CC[C@@H]1C[C@]2(C)[C@H]3CC[C@@H]4[C@H]5C(C(=C)C)CC[C@]5(C(=O)NCCCCCCCCN)CC[C@@]4(C)[C@]3(C)CC[C@H]2C(C)(C)[C@H]1OC(C)=O (stereo not given in full) | 5.47% (active)
19 | Cc1ccc(/C=C/C(=N/N=C(N)N)c2ccccc2)cc1 | 24%
20 | O=C(Nc1cccc(Cl)c1)Nc1cc(C(F)(F)F)ccc1Cl | 10.1%

Row | Structure (SMILES) | growth
21 | COc1c(-c2cc(-c3ccc(C)o3)[nH]c(=O)n2)c(O)cc2occc12 | 41.1%
22 | COc1c(B(O)O)cccc1-c1nc2ccc3[nH]ncc3c2c2c1CCCC2 | 11.5%
23 | FC(F)(F)c1ccc(/C=N/Nc2nnc3n2N=C(c2ccc(Cl)cc2)CS3)cc1 | 79.5%
24 | CCN1CCN(Cc2ccc(NC(=O)c3nc4ccc5[nH]ncc5c4c4c3CCCC4)cc2C(F)(F)F)CC1 | -28.9% (active)
25 | CCN(CC)CCCC(C)N/C(c1cccc(OC)c1)=c1\c(=O)[nH]n(-c2c3ccccc3nc3ccccc23)c(=O)\c1=C(/NC(C)CCCN(CC)CC)c1cccc(OC)c1 (stereo not given) | -22.7% (active)
26 | COc1ccc(NC(=O)c2ccc(C(F)(F)F)nc2Nc2ccc(Cl)cc2C)cc1Cl | 8.09% (active)
27 | O=C(O)c1cn(-c2ccccc2)nc1-c1ccc(O)cc1 | 104%
28 | CCCc1cc2c(cc1CN(Cc1cc3c(cc1CCC)OCO3)C(=N)OCC)OCO2 | 93.5%
29 | O=C(Nc1ccc(Br)cc1)Nc1ccccc1Cl | 63.9%
30 | N#Cc1nc(-c2cccc(Br)c2)cc(-c2ccc(Nc3nc(N4CCCCC4)nc(N4CCCCC4)n3)cc2)c1N | 8.61% (active)
31 | Clc1ccc(Nc2ncnc3c2sc2ncccc23)c(Cl)c1 | 8.22% (active)
32 | CCN(CC)c1ccc2nc3c4ccccc4c(=O)cc-3n(-c3ccccc3)c2c1 | 2.41% (active)
33 | c1ccc(C2=Nc3ccccc3SC2)cc1 | 111%
34 | C=CCn1c(C)nc2cc(Nc3nc(N4CCCC4)nc4nc[nH]c34)ccc21 | 89%
35 | COc1ccccc1/C=N\NC(=S)Nc1ccc(F)cc1 | 57.3%
36 | Nc1nc(N)c2c(n1)NC(c1sc(Cl)nc1Cl)CC(c1ccccc1)=N2 (stereo not given) | 26%
37 | COc1ccc(CCN2COc3c([C@@H](C)CCC=C(C)C)ccc(C)c3C2)cc1OC | 48.3%
38 | CC(=O)c1cc(C(=O)c2ccc3c(c2)Sc2ccccc2N3)c2c(C)cccn12 | 12%
39 | CN1CCN(Cc2ccc(NC(=O)c3ccc(C#N)c(C#Cc4cnc(N)c5ncccc45)c3)cc2C(F)(F)F)CC1 | 59.6%
40 | COc1ccc(C(=O)c2cc(C)c(OC)c(C)c2)cc1OC(=O)CCl | 5.7% (active)
